In the library only some 1.6% were active in any assay of this set; here they are far more common.
KCNQ2 enhance: KCNQ2 (rat) channel potentiation; O88943; CHO-K1 KCNQ2, FluxOR thallium flux fluorescence; stronger effect = higher value; B-score at 10 µM; 310,000 compounds, 0.54% hits; AID 2239;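 active means fluorescence ratio B-score at least 3 SD of library B-scores, with initial fluorescence B-score within 3 of them, cut at about 5.3 in these data; same plate scores as AID 2156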;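 further: B-score of peak minus minimum over baseline fluorescence ratio after K+ and Tl+ stimulus; positive B-score means potentiation of KCNQ2 with more thallium influx and brighter signal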
Target sequence (O88943 whole entry, looked up): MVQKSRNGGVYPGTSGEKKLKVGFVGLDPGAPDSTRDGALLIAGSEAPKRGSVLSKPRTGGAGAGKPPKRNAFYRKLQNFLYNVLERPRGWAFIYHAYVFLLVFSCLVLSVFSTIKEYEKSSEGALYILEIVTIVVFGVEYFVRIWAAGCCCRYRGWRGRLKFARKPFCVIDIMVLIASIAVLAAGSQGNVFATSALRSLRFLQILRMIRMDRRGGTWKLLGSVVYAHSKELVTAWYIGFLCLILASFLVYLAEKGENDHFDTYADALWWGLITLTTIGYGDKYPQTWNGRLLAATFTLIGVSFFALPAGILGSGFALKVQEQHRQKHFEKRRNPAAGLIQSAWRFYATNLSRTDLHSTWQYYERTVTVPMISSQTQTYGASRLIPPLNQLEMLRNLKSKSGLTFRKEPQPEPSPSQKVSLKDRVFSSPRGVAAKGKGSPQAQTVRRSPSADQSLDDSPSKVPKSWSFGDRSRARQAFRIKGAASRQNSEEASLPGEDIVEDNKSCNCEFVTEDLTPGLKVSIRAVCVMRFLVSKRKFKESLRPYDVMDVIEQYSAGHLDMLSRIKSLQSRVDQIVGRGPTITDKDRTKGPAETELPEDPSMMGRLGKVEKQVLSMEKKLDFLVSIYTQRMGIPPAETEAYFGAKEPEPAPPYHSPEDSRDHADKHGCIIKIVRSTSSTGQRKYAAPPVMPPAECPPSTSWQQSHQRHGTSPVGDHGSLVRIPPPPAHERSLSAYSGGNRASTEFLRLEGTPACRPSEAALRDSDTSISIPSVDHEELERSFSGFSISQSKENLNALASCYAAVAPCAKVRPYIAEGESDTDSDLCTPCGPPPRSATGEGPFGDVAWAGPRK
KCNQ2 block: inhibitors of rat KCNQ2 potassium channel; CHO-K1 KCNQ2, FluxOR thallium flux, 20 min; stronger effect = lower value; B-score at 10 µM; 310,000 compounds, 1.1% hits;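 active means fluorescence ratio B-score at most minus 3 library SDs, with starting brightness B-score within 2 library SDs, cut at about -5.5 in these data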
Each line names hits and unclear results; the compound was inactive in the other large screens.

Cc1ccccc1OCC(O)CNC1CCC(NCC(O)COc2ccccc2C)CC1 (stereo not given)	KCNQ2 block -7.67
CCc1ccc(-c2cc(C(=O)NCCCn3ccnc3)c3ccccc3n2)s1	KCNQ2 block -8.18
O=[N+]([O-])c1ccccc1Nc1nc(-c2cccnc2)cs1	none
Cc1ccc2nc(C)c3c(c2c1)OC(C(C)(Cl)Br)C3 (stereo not given)	KCNQ2 block -5.69
CC(NC(=O)c1cc(F)c(F)cc1Cl)C1CC2CCC1C2 (stereo not given)	none (no result: KCNQ2 enhance)
COc1ccc(-c2nc3ccc(C)cn3c2NCc2ccc3c(c2)OCO3)cc1	none
CCCOc1ccc(C(=O)CCNC(Cc2c[nH]c3ccccc23)C(=O)O)cc1 (stereo not given)	KCNQ2 block -5.95
CN(CCOc1ccccc1)C(=O)CCc1c[nH]c2ccccc12	none (no result: KCNQ2 enhance)
O=C1C(=O)N(Cc2cccs2)c2ccccc21	none
c1ccc(Cn2c(CNc3nc4ccccc4n3CCN3CCCCC3)nc3ccccc32)cc1	KCNQ2 block -7.3
Cc1oc2c(cc(NS(=O)(=O)c3ccc(F)cc3)c3ccccc32)c1C(=O)O	none (no result: KCNQ2 enhance)
COc1ccc2c([N+](=O)[O-])c(Cl)[nH]c2c1	none
CCOC(=O)N1CCN(C(=O)c2cccc(N3C(=O)NC4CC3(C)Oc3ccccc34)c2)CC1 (stereo not given)	none
Cc1ccc(-n2c(SCC(=O)Nc3ccc4c5c(cccc35)CC4)nc(O)c(C)c2=O)cc1	KCNQ2 enhance 7.02
CC(=O)NCC(=O)OCC(=O)N1c2ccccc2Sc2ccccc21	none
COc1cc(NC(=S)N2CCCCC2C)c(OC)cc1Cl (stereo not given)	none (no result: KCNQ2 enhance)
CCOC(=O)C1(CC2CC2)CCN(C(=O)c2cccnc2C)CC1	KCNQ2 block -6.44
COc1cc(OC)cc(C(=O)N[C@H](C(=O)OCc2cc(=O)oc3cc(C)ccc23)C(C)C)c1	KCNQ2 block -7.7
Cc1cccc(NC(=O)[C@H](Cc2c[nH]c3ccccc23)NC(=O)[C@@H]2Cc3ccccc3CN2)c1	KCNQ2 block -6.45
Cc1c(C(=O)N2CCC3(CC2)CC(=O)c2ccccc2O3)cccc1[N+](=O)[O-]	none
O=C(Nc1ccc(Cl)cc1)N(C1=NCCC1)c1ccc(OC(F)F)cc1	KCNQ2 block -5.69
CNS(=O)(=O)c1cccc(C(=O)OCC(=O)/C=C2/N(C)c3ccccc3C2(C)C)c1	none
CC1=C([N+](=O)[O-])C(c2ccc3c(c2)OCO3)N(C)C(=O)N1C (stereo not given)	none
CN1/C(=C\C(=O)COC(=O)c2ccc(O)cc2)C(C)(C)c2ccccc21	KCNQ2 block -6.21
Cc1oc(-c2ccccc2F)nc1CN1CCC(C(=O)NC2CCCCCCC2)CC1	none (no result: KCNQ2 enhance)
Cc1ccccc1CNC(=O)C(=O)NCCC1CCCCN1S(=O)(=O)c1cccs1 (stereo not given)	none (no result: KCNQ2 enhance)
O=C(CN(C(=O)c1csnn1)c1ccccc1Cl)NC1CCCC1	none
COC(=O)c1cn(NC(=O)c2cccc(F)c2)c(=O)c2ccccc12	none (no result: KCNQ2 enhance)
CN(C)CC/C=C1\c2ccccc2Sc2cc(F)c(Cl)cc21	none (no result: KCNQ2 enhance)
N[C@@H](Cc1ccccc1)C(=O)N1CCC(C(=O)N[C@@H](CCC(=O)O)C(=O)O)CC1	none
C=CCn1c(C(C)NC(=O)C(C)(C)C)nc2ccccc21 (stereo not given)	KCNQ2 block -6.6
Cn1nc(-c2ccc(N3CCCCC3)c(NC(=O)c3ccco3)c2)c2ccccc2c1=O	KCNQ2 block -5.6
Cc1ccccc1Nc1ccc([N+](=O)[O-])cn1	none
Cc1ccc(-c2nc3ccccc3c(=O)n2NC(=O)COc2ccccc2)cc1	KCNQ2 block -6.8
NC(=O)CSc1nnc(COc2cccc3ccccc23)o1	none
O=C(O)c1ccc(OCCOc2ccccc2)cc1	none
Cn1nnc(NC(=S)NC(=O)c2cc(Cl)ccc2Cl)n1	none (no result: KCNQ2 enhance)
Cc1ccc(-c2cc(C(=O)Nc3nccs3)c3ccccc3n2)o1	KCNQ2 block -5.7
O=C(/C=C/c1ccc(OCc2ccccc2)c(OCc2ccccc2)c1)c1cccnc1	none (no result: KCNQ2 enhance)
COc1ccc(-c2cc3nc4c(c(N5CCC6(CC5)OCCO6)n3n2)CCC4)cc1	none (no result: KCNQ2 enhance)
CCOc1ccc(NC(=O)c2c[nH]n3c(=O)cc(C4CCN(C(=O)OC(C)(C)C)CC4)nc23)cc1	KCNQ2 enhance 8.55
Cc1cc(C)c2nc(NNC(=O)c3ccc(S(=O)(=O)N4CCCC(C)C4)cc3)sc2c1 (stereo not given)	none
Cc1ccc(N2CC(C(=O)NCCC3=CCCCC3)CC2=O)cc1 (stereo not given)	none (no result: KCNQ2 enhance)
COc1ccc2oc(C(=O)OCC(=O)Nc3ccc(NC(C)=O)cc3)c(C)c2c1	none (no result: KCNQ2 enhance)
CCOC(=O)c1cc(C)sc1N1C(=O)C2C3C=CC(C3)C2C1=O (stereo not given)	none
CC(C)CNC(=S)N1CCC(C(=O)c2ccc3c(c2)OCCO3)CC1	none
O=C(c1ccccc1)c1sc(N2CCCCCC2)nc1-c1ccccc1	KCNQ2 block -6.2
CC1(C)CN2C(=S)N(c3ccccc3)C(c3ccccc3)N2C1 (stereo not given)	KCNQ2 block -5.6
CCCC(c1nnnn1Cc1ccc(OC)cc1)N1CCN(C(=O)c2ccco2)CC1 (stereo not given)	none (no result: KCNQ2 enhance)
CCCCOc1c(Br)cc(CNCCCN2CCOCC2)cc1OC	none
O=C1NC(=S)S/C1=C\c1coc2ccccc2c1=O	none
Cc1ccc(C(=O)O/N=C2\CC3CCC2(C)C3(C)C)cc1 (stereo not given)	none (no result: KCNQ2 enhance)
COc1ccc(OC)c(-c2cc(C(=O)NC3CCCC3)c3ccccc3n2)c1	KCNQ2 block -6.1
O=C(CCCCCNC(=O)N1CCn2c1nc1ccccc12)N[C@@H](Cc1ccccc1)C(=O)O	none (no result: KCNQ2 enhance)
N#CCN1CCN(CC(=O)c2ccc(Br)cc2)CC1	none (no result: KCNQ2 enhance)
CSCCC(NS(=O)(=O)c1cccs1)C(=O)NCc1ccccc1 (stereo not given)	none
Cc1c(OCC(=O)NC2CCN(Cc3ccccc3)CC2)ccc2c3c(c(=O)oc12)CCC3	none
COc1cc(NC(=O)C(=O)NNC(=O)C2CCCCC2)c(OC)cc1Cl	KCNQ2 enhance 9.8
COc1ccc(C(=O)N(C)CC2CCN(CCc3cccc(C(F)(F)F)c3)CC2)cc1C	none
COc1ccc(C2NC3=C(CCCC3)C(C#N)(C#N)C2(C#N)C#N)cc1 (stereo not given)	KCNQ2 block -5.8
CC(C)CC(=O)Nc1cccc(C(C)O)c1 (stereo not given)	none
Cc1cc(NC(=O)COC(=O)[C@H](Cc2c[nH]c3ccccc23)NC(=O)c2ccc(F)cc2)no1	KCNQ2 block -7.2
CCCN(CCC)C(=O)Cn1c(=O)c2ccccc2n2c(=S)sc(-c3ccccc3C)c12	KCNQ2 block -6.78
Cc1cc(N)ccc1NC(=O)CN1CCOCC1	none (no result: KCNQ2 enhance)
O=Cc1cc2ccccc2nc1SCCCF	none
COC(=O)CSc1nnc(CNc2ccc(Cl)cc2)n1-c1ccccc1	KCNQ2 block -5.8
COc1ccc2nc(-n3c(C)ccc3C)sc2c1	none
O=C(NCc1ccccc1Cl)C1(S(=O)(=O)c2ccc(Cl)cc2)CC1	KCNQ2 block -5.73
O=C(NCCCCCCNC(=O)c1cncc(O)c1)c1cncc(O)c1	none
